Sampled rows, rich in hits. Any-hit rate of the full collection: about 7.3%.
NPC1 prom act: activators of NPC1 promoter. AID 485313. 320,000 compounds, 2.4% hits. Huh7 NPC1 promoter luciferase reporter, 24 h. Potency, µM (titrated, usually from 9.22 µM), hits mostly activators; also: nearly all actives have a fitted effect of over 60% in size
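Quantitative HTS used a cell-based reporter: Huh7 cells stably bearing the NPC1 promoter upstream of luciferase were treated with compounds for 24 h, and promoter activation was read as luminescence.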
Rab9 promoter act: activators of Rab9 promoter. Huh7 Rab9 promoter-luciferase reporter, luminescence, 24 h. Potency, µM (doses to about 9.22 µM), hits mostly activators. 320,000 compounds, 2.8% hits. AID 485297; also: nearly all actives have a fitted effect of over 60% in size
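Measured in stably transfected Huh7 cells bearing a Rab9 promoter–luciferase construct: 24 h compound treatment at 37 °C, followed by luminescence detection.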
KinaseGlo FLuc: counter-screen: inhibitors of Kinase-Glo firefly luciferase. Q27757. Kinase-Glo luciferase, ATP luminescence, 8 min. Potency, µM (doses to about 38.3 µM), most hits filed as inhibitors. 200,000 compounds, 0.28% hits; also: nearly all actives have a fitted effect of over 60% in size
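Light output from Kinase-Glo luciferase with luciferin and 10 uM ATP in 50 mM imidazole pH 7.2, KCl, MgCl2, Tween 20, BSA; compound pin-delivered, 8-min ambient incubation, then luminescence read.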
SMN2 splice up: enhancers of SMN2 splice variant expression; HEK293 SMN2-luciferase splicing reporter, luminescence, 30-36 h; Potency, µM (titrated, usually from 46.1 µM), most hits filed as activators; 210,000 compounds, 2.8% hits; AID 1458; also: nearly all actives have a fitted effect of over 55% in size
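qHTS luciferase splicing reporter: luminescence rises when SMN2 exon 7 is included in transfected HEK293 cells. Compound exposure lasted 30-36 h at 37C, with 4.5 mM final sodium butyrate as control, followed by a ONE-Glo read.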
FLuc modulator: firefly luciferase modulation, counter-screen for miR-21 project; P08659; purified FLuc, Km substrates, luminescence inhibition; Potency, µM (titrated, usually from 57.5 µM), hits mostly inhibitors; 360,000 compounds, 6.9% hits; AID 588342; also: nearly all actives have a fitted effect of over 55% in size
Target sequence (P08659 whole entry, looked up): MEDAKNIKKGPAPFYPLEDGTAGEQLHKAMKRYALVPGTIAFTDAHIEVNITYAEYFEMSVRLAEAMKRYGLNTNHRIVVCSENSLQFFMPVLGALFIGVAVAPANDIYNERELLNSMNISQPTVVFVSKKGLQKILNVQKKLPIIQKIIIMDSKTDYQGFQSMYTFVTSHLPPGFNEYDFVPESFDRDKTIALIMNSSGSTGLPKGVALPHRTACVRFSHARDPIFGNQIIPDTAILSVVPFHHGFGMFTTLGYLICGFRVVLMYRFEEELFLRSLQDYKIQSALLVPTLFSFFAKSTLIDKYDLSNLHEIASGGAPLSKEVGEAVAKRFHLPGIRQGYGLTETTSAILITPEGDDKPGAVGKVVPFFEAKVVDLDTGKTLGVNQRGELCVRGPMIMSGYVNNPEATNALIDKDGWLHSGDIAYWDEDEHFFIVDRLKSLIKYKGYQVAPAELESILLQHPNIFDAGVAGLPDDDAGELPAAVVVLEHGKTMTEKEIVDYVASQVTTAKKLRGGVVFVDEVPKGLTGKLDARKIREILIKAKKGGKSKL
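Purified P. pyralis luciferase (10nM final) with 10uM D-luciferin and 10uM ATP (Km levels) in 50mM Tris acetate pH 7.5, 10mM Mg acetate, 0.01% Tween-20, 0.05% BSA; qHTS 6-point titration, ~60 µM downward; luminescence read.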
ELG1 genotoxic: genotoxicity induction in ELG1-luciferase HEK293T cells | HEK293T ELG1-luciferase reporter, luminescence, 16 h | Potency, µM (top dose mostly 46 µM), hits mostly activators | 330,000 compounds, 1.3% hits; also: nearly all actives have a fitted effect of over 60% in size
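Step 1: seed 2,000 HEK293T ELG1-luciferase cells per well. Step 2: add compound or DMSO, incubate 16 hr at 37 °C. Step 3: ONE-Glo, 30 min at room temperature, read luminescence.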
A number is an active result; n = inactive; u = inconclusive; x = no result given; ! = not active in a repeat; [ ] = dose if it differs, or a comment. Calls follow the shape of the dose curve; as a rule, active = well fitted curve in the direction sought with a large enough effect; inconclusive = small, poorly fitted or top-dose-only effect, or another doubt; inactive = no such curve, though single readings can be large; an effect the other way counts as inactive or inconclusive.

SMILES	NPC1 prom act	Rab9 promoter act	KinaseGlo FLuc	SMN2 splice up	FLuc modulator	ELG1 genotoxic
O=C(Cc1ccccc1[N+](=O)[O-])NCc1ccc(Cl)cc1Cl	4µM	3.5µM	x	x	6µM	u
O=C(Oc1ccc(N2C(=O)CCC2=O)cc1)c1ccccc1Cl	n	n	n	n	24µM	n
CN(C)C[C@H]1CCC2=C(C1=O)C(c1ccc(Cl)c(Cl)c1)C1=C(CC[C@H](CN(C)C)C1=O)O2	x	x	n[7.66 µM]	n[9.22 µM]	x	x
Cc1csc(NC(=O)c2ccc(Cl)cc2[N+](=O)[O-])n1	u	4.47µM	n	11.2µM	26.9µM	u
CCN(CC)CCn1c(NCc2ccc(C)o2)nc2ccccc21	n	n	n	n	n	n
O=C(O)C1CSC(c2coc3ccccc3c2=O)N1 (centres undefined)	n	n	n	n	n	n
Cc1ccccc1OCCn1c(=N)n(C(C)C)c2ccccc21	x	x	x	n	n	x
Cc1ccc2oc(-c3ccc(C)c(NC(=O)c4ccc(C(C)(C)C)cc4)c3)nc2c1	x	x	x	n	n	x
O=[N+]([O-])c1ccccc1-c1cc(-c2ccccc2O)n[nH]1	n	u	n	3.5µM	8.5µM	u
Nc1[nH]ncc1N=Nc1ccc(Cl)cc1	n	u	n	n	13µM	18µM
C=C(C(C)=O)C(O)c1cccc(OC)c1 (centres undefined)	x	x	n	n	x	x
CCCOC(=O)Nc1nc2ccccc2o1	2.2µM	2.5µM	n	u	13µM	u
CCC(=O)Nc1nc(C)c(-c2csc(Nc3cccc(O)c3)n2)s1	n	n	x	x	11µM	n
Cn1ccsc1=NC(=O)c1ccc(OC(F)(F)F)cc1	u	4.5µM	x	x	9.5µM	u
COc1cc(CNc2ccc(N3CCOCC3)cc2)cc(Br)c1OC	n	n	n	n	n	n
COc1ccc(CCNc2nc(-c3sc(N)nc3C)cs2)cc1OC	n	n	n	n	u	n
O=C(CSc1ncccc1C(=O)Oc1ccccc1Cl)Nc1ccccc1Cl	x	x	x	x	n	x
CCOc1ccc(NC(=O)c2cnccn2)cc1	2µM	1.3µM	n	2.5µM	5.4µM	u
Cn1c(NCc2ccccc2O)nc2ccccc21	4µM	2.8µM	n	u	21µM	u
CCn1cc(Br)c(C(=O)Nc2ccc(Cl)c(Cl)c2)n1	u	3.5µM	n	u	u	u
Cc1cc(C)cc(C(=O)O/N=C(\N)c2ccc(Br)cc2)c1	u	u	n	n	n	n
O=C(N/N=C\c1ccncc1)c1ccc(Cl)s1	n	n	x	x	16.9µM	n
Cc1nnc(NCCc2ccccc2)c2ccccc12	1.58µM	1.41µM	x	x	7.57µM	9.2µM
COc1cc(O)c2c(=O)c(-c3ccc(O[C@@H]4O[C@H](CO)[C@@H](O)[C@H](O)[C@H]4O)cc3)coc2c1	1.6µM	4µM	x	x	17µM	u
COc1cc(OC)cc(-c2nnc(Nc3nc4c(F)cccc4s3)o2)c1	n	n	n	n	u	n
SMILES	NPC1 prom act	Rab9 promoter act	KinaseGlo FLuc	SMN2 splice up	FLuc modulator	ELG1 genotoxic
COC(=O)c1ccc(Cl)c(NC(=O)C2CCN(S(=O)(=O)Cc3ccccc3)CC2)c1	x	x	x	x	n	x
CCCN(C(=O)COc1cc(=O)n(CC)c2ccccc12)c1ccc(C(C)C)cc1	x	x	x	n	n	x
COc1ccc(-n2nc(C(=O)Nc3ccc(C)cn3)c3c4ccccc4n(C)c3c2=O)cc1	x	x	x	n	n	x
CCOC(=O)c1c(N)sc(C(=O)Nc2ccccc2)c1C	0.45µM	0.32µM	n	x	1.2µM	u
Cc1ccc2c(c1)-c1nc(-c3ccccc3)cc(-c3ccccc3)c1CO2	x	x	x	n	n	x
CC(C)CC(NC(=O)OCC1c2ccccc2-c2ccccc21)C(=O)O (centres undefined)	x	x	n	12.6µM	x	x
O=C(N/N=C\c1cccnc1)c1ccc(Br)s1	n	n	x	x	9.53µM	n
COc1ccc(C(=O)N=c2sc3ccccc3n2C)cc1OC	2.5µM	2.2µM	n	18µM	11µM	u
Cc1ccn2cc(C(=O)Nc3nnc(C)s3)nc2c1	u	3.2µM	x	x	15µM	u
COc1cc(C(=O)N/N=C(\c2ccccc2)c2ccccn2)cc(OC)c1OC	n	n	n	n	n	u
Cc1ccc2c(c1)sc1nc(-c3cc4cc(Cl)ccc4oc3=O)cn12	x	x	x	x	n	x
Cc1ccc(OCc2ccc(C(=O)Nc3nccs3)o2)cc1C	u	u	n	n	16.9µM	n
CCOC(=O)c1ccc(NC(=O)c2ccc(NS(C)(=O)=O)cc2)cc1	n	n	n	n	u	n
CC(=O)Nc1nc(C)cs1	n	n	n	n	n	n
Cc1cc(/C=C(\C#N)C(=O)NC2CCCCCC2)c(C)[nH]1	n	n	n	n	u	n
COc1ccccc1C(=O)Nc1nc2cc3c(cc2s1)OCCO3	u	0.708µM	x	x	0.675µM	2.06µM
CC(C)(C)C1CCc2c(C(=O)NNC(=O)/C=C/C(=O)O)csc2C1 (centres undefined)	n	n	n	n	24µM	n
COc1cc(C(=O)Nc2ccc(-c3cc(C(F)(F)F)nn3-c3ccccc3)cc2)cc(OC)c1OC	x	x	x	n	n	x
CCOc1ccccc1/C=C(/C#N)C(N)=O	n	n	x	x	n	n
COc1ccccc1N1CCN(/N=C/c2cc(OC)c(O)c(OC)c2)CC1	n	n	n	n	u	n
COc1cc(C2OC(=O)c3c2ccc(OC)c3OC)ccc1O (centres undefined)	n	n	x	x	n	x
Cc1nc2ccccc2nc(=O)c1NNc1ccccc1	u	u	n	11.2µM	u	9.2µM!
Cc1ccc(N=Nc2c(O)ccc3n[nH]nc23)cc1	1.58µM	u	x	x	10.7µM	u
O=C(/C=C/c1ccc([N+](=O)[O-])cc1)/C=C/c1ccco1	n	n	x	x	4.26µM	n
C=C1CCO[C@@]2([C@H](O)[C@@](C)(O)CO)NC(=O)[C@]1(O)NC2=O	x	x	n[7.66 µM]	n[9.22 µM]	x	x
SMILES	NPC1 prom act	Rab9 promoter act	KinaseGlo FLuc	SMN2 splice up	FLuc modulator	ELG1 genotoxic
COc1ccc(NC(=O)c2cc(NC(=O)C3CCCCC3C(=O)O)ccc2N2CCOCC2)cc1 (centres undefined)	n	n	x	x	n	n
C=C[C@]1(C)Cc2occ(C)c2C[C@H]1C(=C)C(=O)O	x	x	n	u	x	x
CCOc1ccc(OCc2ccc(C(=O)OCc3ccccn3)o2)cc1	u	0.89µM	n	8.9µM	u	n
O=c1c2c3c(sc2ncn1/N=C/c1ccco1)CCCC3	n	n	n	u	n[2.3 µM]	n
CCOc1cccc2cc(-c3csc(NC(=O)CCC(=O)N4CCC(C)CC4)n3)c(=O)oc12	u	n	n	n	n	n
COc1ccc(/C=C/c2nnc(NC(=O)COc3ccccc3)s2)cc1	n	n	x	x	n	n
COc1ccc2nc(NC(=O)c3ccco3)sc2c1	0.32µM	0.11µM	x	x	0.54µM	0.58µM

Screening data (PubChem)
